± gives the standard deviation.
Tests used:
[1] = test system: MILI (PIWIL2) piRISC loaded with L1MC piRNA (26 nt); experiment: pre-steady-state target cleavage rate (min^-1); guide: L1MC piRNA 5'p-UAACUAAAUACUAUGCAAGCUGUAGG; higher = faster piRNA-guided slicing of the target;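 note: 1 nM active piRISC with 0.1 nM target library at 33 °C single turnover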
How it was run: (§1)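 Cleave-'n-Seq measured uncleaved targets by sequencing after a transcribed, DNA-blocked target RNA library […] was mixed with 1 nM active affinity-purified piRISC holding one synthetic guide, with or without 500 nM GTSF1 partner protein, at 33 °C in HEPES–potassium acetate buffer for 0–8 or 0–960 min. Counts were normalised to depth and to weakly complementary targets, three trials were pooled, and k3 was capped at 0.0001 min^-1. A burst-and-steady-state fit gave the pre-steady-state cleavage rate.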

[2] = test system: EfPiwi piRISC loaded with L1MC piRNA (26 nt); experiment: pre-steady-state target cleavage rate (min^-1); auxiliary factor: 500 nM Ephydatia muelleri Gtsf1; guide: L1MC piRNA 5'p-UAACUAAAUACUAUGCAAGCUGUAGG; MIWI and MILI are mouse PIWI proteins and EfPiwi is from a freshwater sponge; tags in brackets are library labels; higher = faster piRNA-guided slicing of the target
How it was run: as §1

[3] = auxiliary factor: 500 nM mouse GTSF1
[4] = auxiliary factor: none (no GTSF1)

Row | Sequence | pre-steady-state target cleavage rate [1, 3] | pre-steady-state target cleavage rate [1, 4] | pre-steady-state target cleavage rate [2]
1 | UCCUGCUACAGCUUGCAUAGUAUUUAGUCUA | 0.116 ± 0.02 | 0.00343 ± 0.0029 | 0.00636 ± 0.0024
2 | UCCUCCUAGUGCUUGCAUAGUAUUUAGUUA | 0.164 ± 0.018 | 0.00418 ± 0.0018 | 0.00928 ± 0.0031
3 | UCCUGGAUCACCUUGCAUAGUAUUAAGUUA | 0.201 ± 0.034 | 0.00424 ± 0.0023 | 0.00509 ± 0.0039
4 | UCCUCCUACAGCUUGCAUAAUAUUUAGUUA | 0.292 ± 0.026 | 0.00352 ± 0.0022 | 0.00664 ± 0.0024
5 | UCCUGGAUCUGCUUGCAUUGUAUUUAGUUA | 0.159 ± 0.015 | 0.00477 ± 0.0023 | 0.00657 ± 0.003
6 | UCCUGGAUGUCCUUGCAUAGUUUUUAGUUA | 0.0125 ± 0.0057 | 0.00594 ± 0.0021 | 0.00455 ± 0.003
7 | UCCUCCUACCGCUUGCAUAGUAUUUAGUUA | 0.305 ± 0.015 | 0.0125 ± 0.003 | 0.0865 ± 0.023
8 | UCCUGGAUGAGUUUGCAUAGUAUUUAGUUA | 0.17 ± 0.023 | 0.0059 ± 0.0028 | 0.0219 ± 0.006
9 | UCCUCCUGCAGCUUGCAUAGUAUUUAGUUA | 0.301 ± 0.018 | 0.0088 ± 0.0027 | 0.103 ± 0.024
10 | UCCUCCUAAAGCUUGCAUAGUAUUUAGUUA | 0.157 ± 0.019 | 0.00372 ± 0.0021 | 0.00604 ± 0.0023
11 | UCCUCCUACAGCUGCAUAGUAUUUAGUUA | 0.275 ± 0.018 | 0.00792 ± 0.0023 | 0.0884 ± 0.026
12 | UCCUGGAUGUGCCUUGCAUAGUAUUUAGUUA | 0.111 ± 0.022 | 0.00996 ± 0.0032 | 0.0886 ± 0.031
13 | UCCUGCUACAGCUAGCAUAGUUUUUAGUUA | 0.0836 ± 0.014 | 0.00345 ± 0.0024 | 0.00472 ± 0.0016
14 | UCCUCCUACAGCCUGCAUAGUAUUUAGUUA | 0.287 ± 0.018 | 0.0111 ± 0.0024 | 0.0698 ± 0.018
15 | UCCUGGAUGUCGAUGCAUAUUAUUUAGUUA | 0.016 ± 0.0043 | 0.00389 ± 0.0019 | 0.0047 ± 0.0036
16 | UCCUCCUACAGCUUGGCAUAGUAUUUAGUUA | 0.338 ± 0.057 | 0.00447 ± 0.0021 | 0.0133 ± 0.0047
17 | UCCUGGAUCAGCUUUGCAUAGUAUUUAGUUA | 0.297 ± 0.016 | 0.0075 ± 0.0028 | 0.103 ± 0.023
18 | UCCUGCUUGUGCUUGCAUAGUAUUUAGUUA | 0.13 ± 0.017 | 0.00616 ± 0.0025 | 0.00618 ± 0.0027
19 | UCCUGGAUCAGGUUGCUUAGUAUUUAGUUA | 0.189 ± 0.011 | 0.00878 ± 0.0023 | 0.00555 ± 0.0024
20 | UCCUCCUACAGCUAGCAUAGUAUUAAGUUA | 0.205 ± 0.019 | 0.0038 ± 0.0018 | 0.00633 ± 0.0029
21 | UCCUCCUACAGCUUGCAUAGUAAUUUAGUUA | 0.199 ± 0.019 | 0.00674 ± 0.0025 | 0.00821 ± 0.0033
22 | UCCUGGAACAGCAUGCAUUGUAUUUAGUUA | 0.204 ± 0.016 | 0.00901 ± 0.0024 | 0.00504 ± 0.002
23 | UCCUGGAUGAGCUUGCAUAGUAUUUAGUA | 0.223 ± 0.025 | 0.00747 ± 0.0025 | 0.00405 ± 0.0032
24 | UCCUGGAUGACUUGCAUAGUAUUUAGUUA | 0.171 ± 0.014 | 0.004 ± 0.0027 | 0.0058 ± 0.0023
25 | UCCUGGAUGACCUUGCAAAGUAUUUAGUUA | 0.0397 ± 0.011 | 0.00372 ± 0.0031 | 0.00391 ± 0.0037
26 | UCCUGGAACACCUUGCAUAGUAAUUAGUUA | 0.191 ± 0.031 | 0.00362 ± 0.0024 | 0.00283 ± 0.0022

Row | Sequence | pre-steady-state target cleavage rate [1, 3] | pre-steady-state target cleavage rate [1, 4] | pre-steady-state target cleavage rate [2]
27 | UCCUGGUCAGCUUGCAUAGUAUUUAGUUA | 0.269 ± 0.016 | 0.012 ± 0.0027 | 0.14 ± 0.027
28 | UCCUGCUAGAGCUUGCAUAGUAUUUAGUUA | 0.198 ± 0.017 | 0.00605 ± 0.0021 | 0.00838 ± 0.0023
29 | UCCUGGAUCAGCUUGUCAUAGUAUUUAGUUA | 0.21 ± 0.019 | 0.00334 ± 0.0027 | 0.0196 ± 0.0046
30 | UCCUCCAACAGCUUGCAUAGUAUUUAGAUA | 0.192 ± 0.034 | 0.00442 ± 0.0025 | 0.0051 ± 0.0023
31 | UCCUGGAUGUGCUUUGCAUAGUAUUUAGUUA | 0.157 ± 0.016 | 0.0132 ± 0.0033 | 0.00805 ± 0.003
32 | UCCUGGAUGUGCUUGCAUAGUAUCUAGUUA | 0.135 ± 0.031 | 0.00366 ± 0.0031 | 0.00344 ± 0.0024
33 | UCCUGGUACAGCUUGCAUAGUAUUUAGUUU [g2:g24:cont:t1U] | 0.249 ± 0.016 | 0.0218 ± 0.0053 | 0.117 ± 0.038
34 | UCCUGGAUCUGCAUGCAUAGUAUUUAGUUA | 0.209 ± 0.015 | 0.00837 ± 0.0023 | 0.0798 ± 0.021
35 | UCCUGCUUCAGCUUGCAUAGUAUUAAGUUA | 0.13 ± 0.02 | 0.00279 ± 0.0026 | 0.00492 ± 0.0016
36 | UCCUGGAUGUCGCUGCAUAGUAUUUAGUUA | 0.0516 ± 0.0095 | 0.00769 ± 0.0026 | 0.00471 ± 0.0025
37 | UCCUGCUACAGCUUGCAUAGUAUUUAGUUUA | 0.308 ± 0.018 | 0.0118 ± 0.0032 | 0.0608 ± 0.016
38 | UCCUCCUACAGCUUGCAUAGUAUUAUGUUA | 0.15 ± 0.025 | 0.00329 ± 0.0023 | 0.0049 ± 0.0026
39 | UCCUGCUACAGCUUGCAUAGUAUUUAGUUU [g2:g25:cont:t1U] | 0.315 ± 0.022 | 0.0127 ± 0.0035 | 0.158 ± 0.042
40 | UCCUCCUACAGCUUGCAAAGUAUUUAGUUA | 0.167 ± 0.014 | 0.00717 ± 0.0022 | 0.0392 ± 0.012
41 | UCCUGGAUCAGCUUGCAAAGUUUUUAGUUA | 0.00906 ± 0.0052 | 0.0042 ± 0.0022 | 0.00491 ± 0.0036
42 | UCCUGCUACAGCUAGCAUAGUAAUUAGUUA | 0.284 ± 0.026 | 0.0047 ± 0.003 | 0.00598 ± 0.0018
43 | UCCUGCUACUGCUUGCAUAGAAUUUAGUUA | 0.045 ± 0.0093 | 0.00256 ± 0.002 | 0.00563 ± 0.002
44 | UCCUCCUACAGCUUGGAUAGUUUUUAGUUA | 0.0664 ± 0.0092 | 0.00384 ± 0.0019 | 0.0265 ± 0.007
45 | UCCUGGAUGUCGACGCAUAGUAUUUAGUUA | 0.0214 ± 0.0042 | 0.00381 ± 0.0021 | 0.00545 ± 0.0032
46 | UCCUGGAACAGCUUGCUUUGUAUUUAGUUA | 0.182 ± 0.019 | 0.0038 ± 0.0025 | 0.00396 ± 0.0025
47 | UCCUCCUACAGCUUGCUUACUAUUUAGUUA | 0.089 ± 0.011 | 0.00298 ± 0.0026 | 0.0407 ± 0.015
48 | UCCUGGAUGAGCUUAGCAUAGUAUUUAGUUA | 0.217 ± 0.016 | 0.0041 ± 0.0027 | 0.0344 ± 0.0086
49 | UCCUGGAUGUGCUUGCAUAGUAUAAAGUUA | 0.0611 ± 0.011 | 0.00318 ± 0.0025 | 0.00378 ± 0.0034
50 | UCCUGGAUCUGCUUGCAUAGUAUUUAGUAA | 0.22 ± 0.014 | 0.00457 ± 0.0021 | 0.1 ± 0.038
51 | UCCUCCUACACCUUGCAUAGUAUUUAGUUA | 0.237 ± 0.025 | 0.0085 ± 0.0022 | 0.0762 ± 0.025

— the supplement of paper PMC10338343
